Among the data in PubChem BioAssay are growth inhibition, inhibition and outcome values, retold here.

The nature of assay [1]: antimalarial activity against Dd2 strain (AID 2302;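 active = growth inhibition above 50% at the single 2 µM test dose, taken to imply half-maximal potency below 2 µM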;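 note: 0% = DMSO untreated growth and 100% = chloroquine plus artemisinin killed control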). The settings on record: P. falciparum Dd2 in RBCs, LDH growth readout, 72 h; at 2 µM; hits give high values.
A short description of assay [2]: HepG2 cytotoxicity, primary screen, cytotoxicity control for P. falciparum antimalarial project, cell-based, ATP luminescence (AID 2303;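 active = inhibition above 50%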;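 note: 0% = DMSO wells and 100% = digitonin-killed cells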). Particulars: HepG2 viability, 24-48 h, at 10 µM, hits give high values.
In assay [3] the target is L-lactate dehydrogenase (Plasmodium falciparum (isolate CDC / Honduras)) (UniProt Q27743). Kind of assay: PfLDH activity inhibition – cell lysate, 3D7 strain, counter-screen for P. falciparum growth inhibition project (AID 2304).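 Note: 0% = vehicle and 100% = reference inhibitor.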 The settings on record: P. falciparum 3D7 crude extract, LDH APAD/NBT absorbance; at 2 µM; hits give high values.
L-lactate dehydrogenase (Plasmodium falciparum (isolate CDC / Honduras)), sequence (Q27743 whole entry, looked up): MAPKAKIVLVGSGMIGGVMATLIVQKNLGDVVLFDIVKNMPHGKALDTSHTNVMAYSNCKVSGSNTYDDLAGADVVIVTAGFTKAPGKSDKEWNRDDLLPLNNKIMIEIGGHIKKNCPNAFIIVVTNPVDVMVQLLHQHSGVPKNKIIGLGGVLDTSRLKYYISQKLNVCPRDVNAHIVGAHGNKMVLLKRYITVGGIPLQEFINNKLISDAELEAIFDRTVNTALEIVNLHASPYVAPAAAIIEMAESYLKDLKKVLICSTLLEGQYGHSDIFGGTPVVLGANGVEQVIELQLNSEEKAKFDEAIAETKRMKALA
The nature of assay [4]: inhibition of 3D7 malaria parasite growth – strain 3D7 (AID 2306).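 Note: 0% = DMSO wells and 100% = chloroquine plus artemisinin control wells.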 Particulars: P. falciparum 3D7 erythrocytic growth, LDH absorbance, 72 h; at 2 µM; hits give high values.
Assay [5] has as its target Calcium-dependent protein kinase 1 (Plasmodium falciparum (isolate 3D7)) (UniProt P62344). Briefly: PfCDPK1 kinase inhibitors, biochemical, TCAMS library (AID 1159585; cut-off not given, nearly all actives have IC50 up to about 0.98 µM;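 note: inhibitors leave more ATP so luminescence rises with inhibition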). The settings on record: recombinant PfCDPK1, Kinase-Glo ATP depletion luminescence.
The target of assay [6] is Plasmodium falciparum protein kinase 6 (PK6, PF3D7_1337100) (UniProt Q8IDW1). Briefly: PfPK6 kinase inhibitors, biochemical, TCAMS library (AID 1159586). Particulars: recombinant PfPK6, Kinase-Glo ATP depletion luminescence.
Plasmodium falciparum protein kinase 6 (PK6, PF3D7_1337100), sequence (Q8IDW1 1-305): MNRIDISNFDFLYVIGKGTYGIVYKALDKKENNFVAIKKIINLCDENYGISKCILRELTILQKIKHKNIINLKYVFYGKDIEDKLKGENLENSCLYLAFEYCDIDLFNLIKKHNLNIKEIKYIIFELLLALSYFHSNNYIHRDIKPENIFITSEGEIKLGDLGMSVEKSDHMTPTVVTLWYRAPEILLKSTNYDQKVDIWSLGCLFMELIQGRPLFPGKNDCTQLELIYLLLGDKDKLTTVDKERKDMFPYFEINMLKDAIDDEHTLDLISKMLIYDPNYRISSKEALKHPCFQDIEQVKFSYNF
For assay [7], the target named is Protein kinase 7 (PK7), Plasmodium falciparum 3D7 (PF3D7_0213400) (UniProt Q7YTF7). Briefly: inhibition of Plasmodium PK7 catalytic activity – biochemical, TCAMS antimalarial set, Kinase-Glo luminescence (AID 1159587). The settings on record: recombinant PfPK7, Kinase-Glo ATP depletion luminescence.
Protein kinase 7 (PK7), Plasmodium falciparum 3D7 (PF3D7_0213400), sequence (Q7YTF7 1-343): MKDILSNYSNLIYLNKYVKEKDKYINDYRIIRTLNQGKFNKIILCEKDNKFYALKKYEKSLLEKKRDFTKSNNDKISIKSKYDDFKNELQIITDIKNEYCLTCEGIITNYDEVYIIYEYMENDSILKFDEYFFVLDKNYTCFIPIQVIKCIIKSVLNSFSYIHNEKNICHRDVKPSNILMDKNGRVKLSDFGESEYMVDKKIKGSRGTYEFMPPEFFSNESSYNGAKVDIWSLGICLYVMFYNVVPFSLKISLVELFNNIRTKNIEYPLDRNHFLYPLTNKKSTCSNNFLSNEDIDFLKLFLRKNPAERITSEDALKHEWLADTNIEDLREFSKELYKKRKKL
For assay [8], the target named is Calcium-dependent protein kinase 4 (Plasmodium falciparum (isolate 3D7)) (UniProt Q8IBS5). Kind of assay: PfCDPK4 kinase inhibitors, biochemical, TCAMS library (AID 1159588; cut-off not given, nearly all actives have IC50 up to about 0.91 µM). The settings on record: recombinant PfCDPK4, Kinase-Glo ATP depletion luminescence.
Calcium-dependent protein kinase 4 (Plasmodium falciparum (isolate 3D7)), sequence (Q8IBS5 whole entry, looked up): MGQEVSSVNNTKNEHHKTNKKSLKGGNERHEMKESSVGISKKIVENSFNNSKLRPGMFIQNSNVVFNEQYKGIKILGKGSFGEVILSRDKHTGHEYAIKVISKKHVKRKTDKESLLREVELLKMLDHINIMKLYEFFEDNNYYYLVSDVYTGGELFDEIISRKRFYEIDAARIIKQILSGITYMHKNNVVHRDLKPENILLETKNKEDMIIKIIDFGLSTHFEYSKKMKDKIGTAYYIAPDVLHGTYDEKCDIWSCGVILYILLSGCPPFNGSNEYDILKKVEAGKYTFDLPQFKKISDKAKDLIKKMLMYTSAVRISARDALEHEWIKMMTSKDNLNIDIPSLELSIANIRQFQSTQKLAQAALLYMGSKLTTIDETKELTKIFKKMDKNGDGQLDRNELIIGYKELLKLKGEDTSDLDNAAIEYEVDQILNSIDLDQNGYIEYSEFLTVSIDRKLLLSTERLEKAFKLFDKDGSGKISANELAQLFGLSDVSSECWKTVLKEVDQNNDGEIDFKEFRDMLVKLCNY

The structures appear in SMILES notation. Values without a mark were called inactive. For some of these results: Results with a measured potency or affinity are listed apart. Activity calls are given as the source filed them. Unless noted, the rule behind the calls is not given here.

Calcium-dependent protein kinase 1 (Plasmodium falciparum (isolate 3D7)), sequence (P62344 whole entry, looked up): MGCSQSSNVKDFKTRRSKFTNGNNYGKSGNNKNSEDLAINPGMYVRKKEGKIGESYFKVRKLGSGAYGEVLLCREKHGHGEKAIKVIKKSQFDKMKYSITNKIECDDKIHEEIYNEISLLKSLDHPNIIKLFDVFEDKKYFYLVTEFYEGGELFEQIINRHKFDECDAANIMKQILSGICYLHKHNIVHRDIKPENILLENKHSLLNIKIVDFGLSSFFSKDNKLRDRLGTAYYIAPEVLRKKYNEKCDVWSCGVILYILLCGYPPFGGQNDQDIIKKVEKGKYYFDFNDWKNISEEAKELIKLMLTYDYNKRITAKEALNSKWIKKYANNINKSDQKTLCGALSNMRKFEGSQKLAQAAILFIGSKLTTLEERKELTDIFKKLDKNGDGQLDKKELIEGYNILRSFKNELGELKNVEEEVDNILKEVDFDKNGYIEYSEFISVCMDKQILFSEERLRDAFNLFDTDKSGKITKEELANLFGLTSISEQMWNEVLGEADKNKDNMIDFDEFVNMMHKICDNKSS

Turning to `CN(C)CCCOc1ccc(-c2csc(NC(N)=NCc3ccccc3)n2)cc1`, the growth inhibition was 97% (active) in assay [1] and 100% (active) in assay [4]. The values for the inhibition in assay [2] and in assay [3] were 57% (active) and 5%, respectively. In addition, the result in assay [5], in assay [6], in assay [7] and in assay [8] was inactive.
On to `Cc1cccc(Nc2nc(C)cc(N3CCCN(CC4CCCCC4)CC3)n2)c1`, for which the values for the growth inhibition in assay [1] and in assay [4] were 21% and 83% (active), respectively. For the same molecule, the inhibition was 20% in assay [2] and -2% in assay [3]. For the same molecule, the outcome in assay [5], in assay [6], in assay [7] and in assay [8] was inactive.
In the case of `CN1CCN(c2ccnc3ccc(NC(=O)Nc4cccc5c(Br)cccc45)cc23)CC1`, the growth inhibition in assay [1] is 96% (active); in assay [4], 100% (active). Also, the inhibition is 7% in assay [2] and 6% in assay [3]. In addition, the result in assay [5], in assay [6], in assay [7] and in assay [8] was inactive.
For `Cc1ncccc1C(=O)Nc1ccc(-c2cccc(-c3nc4c(C)cccc4[nH]3)c2)cc1`, the values for the growth inhibition in assay [1] and in assay [4] were 31% and 95% (active), respectively. Besides, the inhibition in assay [2] was 6%; in assay [3], -5%. Besides, the outcome in assay [5], in assay [6], in assay [7] and in assay [8] was inactive.
`COCCN(C)c1ccc(C(=O)Nc2ccccc2)cc1NS(=O)(=O)Cc1ccccc1`: the growth inhibition in assay [1] is 47%; in assay [4], 92% (active). Also, the inhibition is 2% in assay [2] and -5% in assay [3]. In addition, the result in assay [5], in assay [6], in assay [7] and in assay [8] was inactive.
Take `O=C(COc1ccc(Cl)c(Cl)c1)NCCCCCN1CCCN(C(=O)Nc2cc(Cl)cc(Cl)c2)CC1`: the growth inhibition is 1% in assay [1] and 89% (active) in assay [4]. Further, the inhibition is 44% in assay [2] and -5% in assay [3]. Also, the result in assay [5], in assay [6], in assay [7] and in assay [8] was inactive.
Regarding `Cc1cc(NN=Cc2ccc(Cl)cc2)c2cc(F)ccc2n1`, the growth inhibition in assay [1] is 98% (active); in assay [4], 101% (active). For the same molecule, the results for the inhibition in assay [2] and in assay [3] were 6% and 2%, respectively. Further, the result in assay [5], in assay [6], in assay [7] and in assay [8] was inactive.
For `N#Cc1cccc(Nc2nccc(Nc3ccc(Oc4ccccc4)cc3)n2)c1`, the growth inhibition in assay [1] was 17%; in assay [4], 94% (active). Besides, the inhibition in assay [2] was 12%; in assay [3], -6%. In addition, the outcome in assay [5], in assay [6], in assay [7] and in assay [8] was inactive.
For `O=[N+]([O-])c1ccc2nc(Nc3ccc(Cl)c(Cl)c3)c(Nc3ccc(Cl)c(Cl)c3)nc2c1`, the growth inhibition was 99% (active) in assay [1] and 101% (active) in assay [4]. In addition, the inhibition in assay [2] is 1%; in assay [3], 3%. The result in assay [5], in assay [6], in assay [7] and in assay [8] was inactive.
For the molecule `Cc1ccc(NC(=O)c2cccc(CN3CCCN(Cc4cccc(O)c4)CC3)c2)cc1`, the growth inhibition in assay [1] was 3%; in assay [4], 82% (active). For the same molecule, the inhibition is 22% in assay [2] and 1% in assay [3]. The result in assay [5], in assay [6], in assay [7] and in assay [8] was inactive.
Turning to `COc1ccc2c(NN=Cc3ccccc3[N+](=O)[O-])ccnc2c1`, the growth inhibition is 97% (active) in assay [1] and 102% (active) in assay [4]. Further, the inhibition is 98% (active) in assay [2] and -3% in assay [3]. Also, the result in assay [5], in assay [6], in assay [7] and in assay [8] was inactive.
As to `O=C(Cc1cccc(Cl)c1)N1CCc2cc3nccc(N4CCN5CCC[C@H]5C4)c3cc21`, the growth inhibition in assay [1] is 4%; in assay [4] it was 96% (active). Moreover, the results for the inhibition in assay [2] and in assay [3] were 14% and 4%, respectively. Further, the outcome in assay [5], in assay [6], in assay [7] and in assay [8] was inactive.
In the case of `CS(=O)(=O)NCCCNCc1cccc(-c2csc(-c3nc4ccccc4[nH]3)c2)c1`, the figures for the growth inhibition in assay [1] and in assay [4] were 9% and 95% (active), respectively. The inhibition in assay [2] was 23%; in assay [3] it was 8%. Moreover, the result in assay [5], in assay [6], in assay [7] and in assay [8] was inactive.
Consider `CN1CCN(c2ccnc3ccc(NC(=O)Nc4ccc(-c5ccccc5)cc4)cc23)CC1`, for which the growth inhibition in assay [1] was 41%; in assay [4], 99% (active). Further, the inhibition in assay [2] was -10%; in assay [3], -7%. In addition, the result in assay [5], in assay [6], in assay [7] and in assay [8] was inactive.
Take `CNC(=O)NC1CCN(Cc2c(-c3cccs3)nc3ccccc3c2C(=O)N[C@@H](C)C2CCCCC2)CC1`: the growth inhibition in assay [1] was 97% (active); in assay [4], 99% (active). For the same molecule, the results for the inhibition in assay [2] and in assay [3] were 5% and 1%, respectively. In addition, the result in assay [5], in assay [6], in assay [7] and in assay [8] was inactive.
Consider `CCN(CC)CCN(Cc1ccc(-c2ccc(Cl)cc2)cc1)C(=O)Cn1cc(CN(C)C)c(=O)nc1SCc1ccc(F)cc1`, for which the growth inhibition in assay [1] and in assay [4] was 99% (active) in each case. For the same molecule, the inhibition was 49% in assay [2] and 1% in assay [3]. For the same molecule, the result in assay [5], in assay [6], in assay [7] and in assay [8] was inactive.
`CCc1ccc(NC(=O)c2ccc(CN3CCCN(Cc4ccc(C)s4)CC3)cc2)cc1`: the figures for the growth inhibition in assay [1] and in assay [4] were -2% and 87% (active), respectively. Further, the values for the inhibition in assay [2] and in assay [3] were 48% and -2%, respectively. Further, the result in assay [5], in assay [6], in assay [7] and in assay [8] was inactive.
On to `COc1ccccc1CNC(=O)c1ccc(N2CCN(c3ccncc3)CC2)cn1`, for which the values for the growth inhibition in assay [1] and in assay [4] were 17% and 96% (active), respectively. For the same molecule, the inhibition in assay [2] is 16%; in assay [3], 2%. For the same molecule, the outcome in assay [5], in assay [6], in assay [7] and in assay [8] was inactive.
Turning to `COc1ccc(CCNC(=O)c2ccccc2O)cc1-c1ccc(C(C)(C)C)cc1`, the growth inhibition was 96% (active) in assay [1] and 95% (active) in assay [4]. Further, the inhibition in assay [2] was 25%; in assay [3], 0%. Further, the outcome in assay [5], in assay [6], in assay [7] and in assay [8] was inactive.
Consider `CN1CCCC(COc2cc3c(cc2Br)CCN3C(=O)Nc2ccc(-c3ccncc3)c(Cl)c2)C1` (stereo not given), for which the growth inhibition in assay [1] is 96% (active); in assay [4], 100% (active). For the same molecule, the inhibition is 99% (active) in assay [2] and -2% in assay [3]. In addition, the outcome in assay [5], in assay [6], in assay [7] and in assay [8] was inactive.
